Experimental data from paper PMC5540273 (PLoS ONE, 2017).

Tests used:
Details in all cases: concentration: 1 μM,replicates: in singlicate; n = 1
ASK2 = test system: T1, ASK2
T1 construct: gene MAP3K6

AURKA = test system: AURKA
AURKB = test system: AURKB
AURKC = test system: AURKC
AXL = test system: AXL
BIKE = test system: T2, BIKE
T2 construct: gene BMP2K

BLK = test system: BLK
BMPR1A = test system: BMPR1A
BMPR1B = test system: BMPR1B
BMPR2 = test system: BMPR2
BMX = test system: BMX
BRAF = test system: BRAF
BRK = test system: T3, BRK
T3 construct: gene PTK6

BRSK1 = test system: BRSK1
BRSK2 = test system: BRSK2
BTK = test system: BTK
BUB1 = test system: BUB1
CAMK1B = test system: CAMK1B
CAMK1D = test system: CAMK1D
CAMK1G = test system: CAMK1G
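Further: KINOMEscan kinase panel screen.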

CN(c1ccc2c(c1)nc(NCc1ccc(F)cc1)n2C)c1ccnc(Nc2ccc(CS(C)(=O)=O)cc2)n1.Cl [GW813244]
%Inh (ASK2): 0% | %Inh (AURKA): 77% | %Inh (AURKB): 70% | %Inh (AURKC): 67% | %Inh (AXL): 68% | %Inh (BIKE): 33% | %Inh (BLK): 57% | %Inh (BMPR1A): 16% | %Inh (BMPR1B): 0% | %Inh (BMPR2): 10% | %Inh (BMX): 16% | %Inh (BRAF): 96.8% | %Inh (BRK): 88% | %Inh (BRSK1): 0% | %Inh (BRSK2): 0% | %Inh (BTK): 0% | %Inh (BUB1): 50% | %Inh (CAMK1B): 0% | %Inh (CAMK1D): 0% | %Inh (CAMK1G): 22%

N#Cc1cccc(C(=O)NC2CCN(c3ccnc(Nc4ccc(F)cc4)n3)C2)c1 (stereo not shown) [GSK1379708]
%Inh (ASK2): 0% | %Inh (AURKA): 0% | %Inh (AURKB): 0% | %Inh (AURKC): 33% | %Inh (AXL): 20% | %Inh (BIKE): 22% | %Inh (BLK): 32% | %Inh (BMPR1A): 0% | %Inh (BMPR1B): 0% | %Inh (BMPR2): 0% | %Inh (BMX): 6% | %Inh (BRAF): 0% | %Inh (BRK): 16% | %Inh (BRSK1): 0% | %Inh (BRSK2): 0% | %Inh (BTK): 0% | %Inh (BUB1): 31% | %Inh (CAMK1B): 0% | %Inh (CAMK1D): 5% | %Inh (CAMK1G): 0%

Cc1ccc(C(=O)Nc2ccc(Oc3ccc4nc(NC(=O)C5CC5)cn4c3)c(F)c2)c(=O)n1-c1ccccc1
%Inh (ASK2): 0% | %Inh (AURKA): 0% | %Inh (AURKB): 82% | %Inh (AURKC): 48% | %Inh (AXL): 84% | %Inh (BIKE): 4% | %Inh (BLK): 99.3% | %Inh (BMPR1A): 0% | %Inh (BMPR1B): 0% | %Inh (BMPR2): 0% | %Inh (BMX): 73% | %Inh (BRAF): 57% | %Inh (BRK): 88% | %Inh (BRSK1): 0% | %Inh (BRSK2): 0% | %Inh (BTK): 0% | %Inh (BUB1): 0% | %Inh (CAMK1B): 0% | %Inh (CAMK1D): 0% | %Inh (CAMK1G): 0%

CCN1CCN(CCCC(=O)Nc2n[nH]c3nc(-c4ccc(O)cc4)c(Br)cc23)CC1 [SB-731579]
%Inh (ASK2): 49% | %Inh (AURKA): 0% | %Inh (AURKB): 5% | %Inh (AURKC): 0% | %Inh (AXL): 57% | %Inh (BIKE): 9% | %Inh (BLK): 0% | %Inh (BMPR1A): 0% | %Inh (BMPR1B): 15% | %Inh (BMPR2): 12% | %Inh (BMX): 0% | %Inh (BRAF): 81% | %Inh (BRK): 0% | %Inh (BRSK1): 50% | %Inh (BRSK2): 54% | %Inh (BTK): 0% | %Inh (BUB1): 5% | %Inh (CAMK1B): 65% | %Inh (CAMK1D): 17% | %Inh (CAMK1G): 0%

CCNCC(Cc1ccccc1)NC(=O)c1cc(Br)c(-c2ccnc3[nH]ccc23)s1.Cl.Cl (stereo not shown) [GSK1383280]
%Inh (ASK2): 0% | %Inh (AURKA): 96.2% | %Inh (AURKB): 93.6% | %Inh (AURKC): 86% | %Inh (AXL): 63% | %Inh (BIKE): 79% | %Inh (BLK): 0% | %Inh (BMPR1A): 0% | %Inh (BMPR1B): 0% | %Inh (BMPR2): 0% | %Inh (BMX): 3% | %Inh (BRAF): 0% | %Inh (BRK): 34% | %Inh (BRSK1): 0% | %Inh (BRSK2): 0% | %Inh (BTK): 0% | %Inh (BUB1): 31% | %Inh (CAMK1B): 28% | %Inh (CAMK1D): 32% | %Inh (CAMK1G): 11%
